# Screening data as filed in PubChem BioAssay.
# RECQ1 helicase: qHTS Assay for Inhibitors of RecQ-Like Dna Helicase 1 (RECQ1); ATP-dependent DNA helicase Q1 (Homo sapiens), P46063; RECQ1 DNA unwinding, red fluorescence kinetic read; Potency, µM (titrated, usually from 57.3 µM), inactives show at the highest dose activity, negative = inhibition, most hits filed as inhibitors; 0.54% of 240,000 active;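 note: plate controls were vehicle for no effect and no enzyme for full effect; nearly all actives have a fitted effect of over 30% in size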
#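 RECQ1T1 50 nM; forked duplex (20 bp + 30-nt ss tails) 200 nM, ATP 2 mM final; pH 8.0, 2 mM MgCl2, 2.5 ug/ml poly(dI-dC); 15 min compound preincubation; discontinuous kinetic read over 2 h at RT.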
# TDP1 inh: qHTS Assay for Inhibitors of Tyrosyl-DNA Phosphodiesterase (TDP1) | Tyrosyl-DNA phosphodiesterase 1 (Homo sapiens), Q9NUW8 | Potency, µM (top dose mostly 130 µM), for inactives: at the top dose activity change, negative = inhibition, actives largely listed as inhibitors | 0.28% of 350,000 active | recombinant TDP1, AlphaScreen DNA substrate cleavage; note: % is set by controls: 0 for no effect and ±100 for the full control effect; nearly all actives have a fitted effect of over 40% in size
#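 Signal: AlphaScreen proximity between streptavidin donor and anti-FITC acceptor beads on intact substrate. Reaction: Tdp1 1 nM, substrate 15 nM final, 5 min RT after 15 min compound preincubation.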
# L3MBTL1 inh-1: qHTS Assay for the Inhibitors of L3MBTL1; AlphaScreen L3MBTL1–H3K9me1 peptide binding; Potency, µM (highest dose often 57.1 µM), inactives show at the highest dose activity, negative = inhibition, most hits filed as inhibitors; 0.66% of 230,000 active; note: % is set by controls: 0 for no effect and ±100 for the full control effect; nearly all actives have a fitted effect of over 60% in size
# Target sequence (Q9Y468 whole entry, looked up): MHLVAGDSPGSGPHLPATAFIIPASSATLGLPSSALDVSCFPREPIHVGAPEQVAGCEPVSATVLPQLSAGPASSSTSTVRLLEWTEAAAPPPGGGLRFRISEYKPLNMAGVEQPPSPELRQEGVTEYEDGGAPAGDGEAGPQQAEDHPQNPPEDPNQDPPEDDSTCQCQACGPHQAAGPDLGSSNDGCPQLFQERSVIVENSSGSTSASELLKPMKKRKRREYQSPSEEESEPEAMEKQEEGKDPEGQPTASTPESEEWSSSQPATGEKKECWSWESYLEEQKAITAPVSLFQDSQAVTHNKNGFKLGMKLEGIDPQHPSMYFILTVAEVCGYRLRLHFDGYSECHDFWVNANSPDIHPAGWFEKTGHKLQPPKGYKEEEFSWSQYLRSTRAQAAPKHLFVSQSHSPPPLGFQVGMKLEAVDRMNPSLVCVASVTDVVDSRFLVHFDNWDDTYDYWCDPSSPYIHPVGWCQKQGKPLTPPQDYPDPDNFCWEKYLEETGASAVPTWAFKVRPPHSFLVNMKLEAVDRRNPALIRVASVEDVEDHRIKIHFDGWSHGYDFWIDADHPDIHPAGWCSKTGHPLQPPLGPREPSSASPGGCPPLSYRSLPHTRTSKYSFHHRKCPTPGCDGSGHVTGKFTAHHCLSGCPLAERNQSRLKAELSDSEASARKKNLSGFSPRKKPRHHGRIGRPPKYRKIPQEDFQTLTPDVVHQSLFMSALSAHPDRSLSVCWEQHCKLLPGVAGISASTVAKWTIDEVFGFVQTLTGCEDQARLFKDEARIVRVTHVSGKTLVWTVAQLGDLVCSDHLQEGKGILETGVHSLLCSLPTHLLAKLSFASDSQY
#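 L3MBTL1 50 nM + b-AHA-H3(1-15)K9me1 75 nM, 30 min RT; compound added, 30 min RT; streptavidin donor/Ni-chelate acceptor beads 10 ug/mL each final, 30 min RT dark; AlphaScreen read.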
# BLM inh: qHTS Assay for Inhibitors of Bloom's syndrome helicase (BLM); RecQ-like DNA helicase BLM (Homo sapiens), P54132; recombinant BLM DNA unwinding, fluorescence dequenching; Potency, µM (top dose mostly 56.1 µM), for the others: at the top dose activity change, negative = inhibition, actives largely listed as inhibitors; 0.2% of 350,000 active; AID 2528, 2010;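 note: plate controls were vehicle for no effect and no enzyme for full effect; nearly all actives have a fitted effect of over 35% in size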
# APE1 inh: qHTS Assay for Inhibitors of the Human Apurinic/apyrimidinic Endonuclease 1 (APE1); DNA repair nuclease/redox regulator APEX1 (Homo sapiens), P27695; recombinant APE1, TAMRA/BHQ-2 abasic DNA cleavage fluorescence; Potency, µM (doses to about 65.8 µM), without a hit: at the highest dose activity change, negative = inhibition, most hits filed as inhibitors; 0.35% of 350,000 active; AID 2517, 2012;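 note: plate controls were vehicle for no effect and reference inhibitor for full effect; nearly all actives have a fitted effect of over 55% in size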
#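 Endonuclease cleavage of a quenched abasic-site DNA duplex (50 nM) by APE1 (0.75 nM) was tracked by TAMRA dequenching. Compounds were preincubated with enzyme 15 min at room temperature; data normalized to buffer-only and DMSO wells plus NSC13755 control.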
# JMJD2E inh: qHTS Assay for Inhibitors of Human Jumonji Domain Containing 2E (JMJD2E); AID 2147, 2009; Potency, µM (series often up to 57.1 µM), without a hit: at the highest dose activity change, negative = inhibition, usual class: inhibitors; 1.6% of 230,000 active; JMJD2E catalytic domain, FDH-coupled NADH fluorescence (FDH is formaldehyde dehydrogenase);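 note: 0% = wells with enzyme and -100% = buffer wells without enzyme; nearly all actives have a fitted effect of over 50% in size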
# L3MBTL1 inh-2: qHTS Assay for the Inhibitors of L3MBTL1: Hit Validation. AID 540279, 2011. 91% of 500 active. Potency, µM, hits mostly inhibitors. shares compounds with L3MBTL1 inh-1. L3MBTL1 methyl-lysine binding inhibition, biochemical qHTS; note: nearly all actives have a fitted effect of over 70% in size
# L3MBTL1 ctr: qHTS Assay for the Inhibitors of L3MBTL1: Hit Validationin AlphaScreen Counterscreen. shares compounds with L3MBTL1 inh-1. AlphaScreen counterscreen, signal inhibition. Potency, µM (doses to about 57.1 µM), for inactives: top-dose activity change, negative = inhibition, hits mostly inhibitors. 500 tested, under 10 active. AID 602224, 2012; note: 0% is about no effect
# Starred values were filed as active, the others as inactive; i = inactive; u = inconclusive; x = not tested or not shown; [ ] = remark or other dose. The entries come from a sample that favours hits as a whole. Unless noted, calls come from the whole dose curve; as a rule, active = well fitted curve in the direction sought with a large enough effect; inconclusive = small, poorly fitted or top-dose-only effect, or another doubt; inactive = no such curve, though single readings can be large; an effect the other way counts as inactive or inconclusive. Potency is the fitted concentration of half-maximal effect.
SMILES,RECQ1 helicase,TDP1 inh,L3MBTL1 inh-1,BLM inh,APE1 inh,JMJD2E inh,L3MBTL1 inh-2,L3MBTL1 ctr
COCCn1c(=O)c(-c2ccc(Cl)cc2)nc2cnc(N3CCNCC3)nc21,i,x,x,-7.8%,-5.5%,x,x,x
c1ccc(-c2ccccc2OCCCN2CCCCCC2)cc1,i,0.0%,-5.8%,20.3%,-4.4%,u,x,x
CCNc1nc(NCC)n2c(SCC(=O)Nc3ccc(F)cc3)nnc2n1,x,6.3%[0.505 µM],28.2µM*,x,11.9µM*,x,u,18.3%
COc1cnc(-c2ccccn2)nc1Oc1ccccc1,2.5%,3.8%,31.6µM*,3.4%,2.0%,11.4%,21.2*,40.3%
COC(=O)c1ccc([C@@H]2Nc3c(cccc3C(F)(F)F)[C@@H]3C=CC[C@@H]32)cc1,x,x,x,-5.1%,x,x,x,x
O=C(COC(=O)/C=C/c1ccc(Br)o1)NC1CCCCC1,x,x,u,x,-24.6%,x,x,x
CC(C)[C@H](NC(=O)c1ccccc1Cl)C(=O)Nc1nc(-c2ccccn2)cs1,-3.3%,7.7%,35.5µM*,1.1%,-2.0%,u,23.8*,17.6%
Cn1nc2c(c1C(=O)O)CCCC2,-3.5%,x,5.62µM*,-0.5%,u,-2.8%,15*,14.8%
O=C(O)c1ccc2c3n(nc2c1)-c1ccc(Cl)cc1CO3,x,x,5.01µM*,5.2%,20.6%,x,21.2*,-3.7%
Cc1ccccc1Nc1oc(-c2ccccc2)nc1-c1ccccc1,i,11.2%,x,-1.1%,11.4%,u,x,x
CCOC(=O)c1c(NC(=O)c2cc3nc(-c4ccccc4)cc(C(F)(F)F)n3n2)sc2c1CCC(C)C2 (centres undefined),x,-2.5%,x,-2.0%,x,x,x,x
COC(=O)C1CCN(C(=O)c2cc(-c3ccco3)nc3ccccc23)CC1,x,x,0.794µM*,x,u,x,5.32*,2.3%
O=c1nc(/C=C/c2ccc(O)c(O)c2)oc2ccccc12,0.9%,x,28.2µM*,21.5%,u,12.6µM*,1.89*,-1.7%
COc1ccc(C2CC(=O)Nc3ccccc3S2(=O)=O)cc1OC (centres undefined),-15.2%,-8.8%,11.2µM*,2.2%,u,u,u,0.5%
CSCCOC(=O)c1[nH]c2c(c1C)C(=O)CC(c1ccco1)C2 (centres undefined),-20.9%,12.6µM*,35.5µM*,-28.8%,12.6µM*,-5.5%,18.9*,-4.8%
CN(C)CCNC(=O)c1ccc(-n2c(-c3ccccc3)cc3c2CCCC3)cc1,x,3.9%,x,-8.3%,x,x,x,x
O=S1(=O)NCC23CCC(CC21)O3 (centres undefined),0.7%,7.9%,x,-2.3%,-6.6%,x,x,x
COC(=O)C1=C[C@@H](C(=O)OC)[C@@H]2C3=C(C(=O)[C@@]2(CC(C)C)NC(=O)c2ccccc2)[C@H](C)n2c(=O)n(-c4ccccc4)c(=O)n2[C@@H]3C1,-3.0%,12.1%,x,-4.9%,-8.6%,x,x,x
CCc1ccccc1NC(=O)CSc1ccsc1[N+](=O)[O-],-2.1%,0.0%,28.2µM*,-21.5%,8.6%,-2.7%,23.8*,-2.9%
Cc1c(C(=O)OCCOC(C)C)[nH]c2c1C(=O)CC(c1ccco1)C2 (centres undefined),-2.2%,-5.3%,25.1µM*,-11.9%,u,-10.8%,23.8*,-2.1%
O=C(CSc1nnc(-c2ccc(C(F)(F)F)cn2)o1)Nc1ccccc1Cl,5.8%,1.3%,31.6µM*,-3.7%,-0.1%,-9.3%,21.2*,0.5%
O=c1oc2ccccc2c(O)c1C=NCc1ccccn1,9.7%,2.8%,15.8µM*,2.0%,6.6%,2.9%,21.2*,24.7%
CO/N=C(/C(=O)N[C@@H]1C(=O)N2C(C(=O)O)=C(CSC(=O)c3ccco3)CSC12)c1csc(N)n1 (some centres undefined),x,x,x,-0.3%,x,x,x,x
CCOC(=O)c1[nH]c2c(c1C)C(=O)CC(c1ccco1)C2 (centres undefined),u,u,31.6µM*,-24.9%,u,-24.5%,21.2*,6.7%
CC1CCN(Cc2c(O)ccc3c2O/C(=C\c2ccco2)C3=O)CC1,-2.1%,-2.6%,10µM*,-1.2%,2.6%,u,26.7*,-1.8%
SMILES,RECQ1 helicase,TDP1 inh,L3MBTL1 inh-1,BLM inh,APE1 inh,JMJD2E inh,L3MBTL1 inh-2,L3MBTL1 ctr
CCCCCCNC(=O)c1cc(-c2ccco2)nc2ccccc12,i,-7.7%,14.1µM*,-12.4%,9.8%,u,7.52*,8.5%
COc1ccc(C2c3c(N)nc(Cc4ccccc4)nc3Oc3ccc4ccccc4c32)cc1OC (centres undefined),x,1.7%,x,x,x,x,x,x
CCS(=O)(=O)N1Cc2ccccc2CC1C(=O)Nc1nnc(SCc2ccc(C#N)cc2)s1 (centres undefined),-0.1%,8.1%,17.8µM*,-29.1%,4.1%,u,3.36*,20.3%
Cc1ccc(-c2csc3ncn(CC#N)c(=O)c23)cc1C,x,x,22.4µM*,-27.7%,-73.0%,x,21.2*,13.4%
O=C1NC(=Nc2ccc(Cl)cc2)/C(=C/c2ccco2)S1,-13.3%,x,25.1µM*,11.2µM*,u,u,8.44*,4.6%
CCOc1ccc(N(C(=O)OC(C)(C)C)C(=O)c2ccc(O[Si](C)(C)C(C)(C)C)cc2)c(I)c1,-12.3%,9.1%,x,-5.6%,-1.5%,x,x,x
